The structures appear in SMILES notation.

Experiment [1] concerns the target Ephrin type-A receptor 5 (Homo sapiens) (UniProt P54756). The note with it: at 1 µM.
The target is the same in experiment [2]. To be noted: at 10 µM.
Experiment [3] deals with Ephrin type-A receptor 7 (Homo sapiens) (UniProt Q15375). The note with it: at 1 µM.
The target is the same in experiment [4]. To be noted: at 10 µM.
Experiment [5] deals with T1, Ephrin type-B receptor 4 (Homo sapiens) (UniProt P54760).
T1 sequence (whole entry): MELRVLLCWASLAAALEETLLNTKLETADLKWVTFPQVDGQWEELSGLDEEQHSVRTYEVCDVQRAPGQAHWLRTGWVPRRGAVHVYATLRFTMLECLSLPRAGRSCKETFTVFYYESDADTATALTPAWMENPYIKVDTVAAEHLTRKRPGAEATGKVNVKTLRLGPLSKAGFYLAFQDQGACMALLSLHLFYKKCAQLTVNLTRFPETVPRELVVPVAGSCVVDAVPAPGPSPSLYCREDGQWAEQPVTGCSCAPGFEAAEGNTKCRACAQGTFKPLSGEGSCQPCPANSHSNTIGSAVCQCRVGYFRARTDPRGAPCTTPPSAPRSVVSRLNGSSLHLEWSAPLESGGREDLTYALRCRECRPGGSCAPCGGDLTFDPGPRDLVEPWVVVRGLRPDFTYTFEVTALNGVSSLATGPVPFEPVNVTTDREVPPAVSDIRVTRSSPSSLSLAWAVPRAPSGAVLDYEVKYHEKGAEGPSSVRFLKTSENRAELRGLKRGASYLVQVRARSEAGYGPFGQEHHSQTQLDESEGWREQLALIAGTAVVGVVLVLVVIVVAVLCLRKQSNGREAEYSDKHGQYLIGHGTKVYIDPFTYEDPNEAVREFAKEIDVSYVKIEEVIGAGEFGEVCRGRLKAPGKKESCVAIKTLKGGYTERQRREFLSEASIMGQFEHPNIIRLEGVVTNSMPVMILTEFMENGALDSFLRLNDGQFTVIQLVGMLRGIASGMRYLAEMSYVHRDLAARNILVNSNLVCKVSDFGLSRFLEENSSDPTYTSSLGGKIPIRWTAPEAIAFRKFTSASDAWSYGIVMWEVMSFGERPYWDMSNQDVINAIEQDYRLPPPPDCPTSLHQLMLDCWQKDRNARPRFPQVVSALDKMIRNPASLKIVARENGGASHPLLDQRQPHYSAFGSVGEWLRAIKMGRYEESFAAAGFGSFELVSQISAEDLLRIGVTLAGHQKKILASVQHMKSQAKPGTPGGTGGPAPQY
The note with it: at 1 µM.

Experiment [6] addresses T1, Ephrin type-B receptor 4 (Homo sapiens). To be noted: at 10 µM.
Experiment [7] deals with Receptor tyrosine-protein kinase erbB-4 (Homo sapiens) (UniProt Q15303). To be noted: at 1 µM.
Receptor tyrosine-protein kinase erbB-4 (Homo sapiens), sequence (Q15303 whole entry): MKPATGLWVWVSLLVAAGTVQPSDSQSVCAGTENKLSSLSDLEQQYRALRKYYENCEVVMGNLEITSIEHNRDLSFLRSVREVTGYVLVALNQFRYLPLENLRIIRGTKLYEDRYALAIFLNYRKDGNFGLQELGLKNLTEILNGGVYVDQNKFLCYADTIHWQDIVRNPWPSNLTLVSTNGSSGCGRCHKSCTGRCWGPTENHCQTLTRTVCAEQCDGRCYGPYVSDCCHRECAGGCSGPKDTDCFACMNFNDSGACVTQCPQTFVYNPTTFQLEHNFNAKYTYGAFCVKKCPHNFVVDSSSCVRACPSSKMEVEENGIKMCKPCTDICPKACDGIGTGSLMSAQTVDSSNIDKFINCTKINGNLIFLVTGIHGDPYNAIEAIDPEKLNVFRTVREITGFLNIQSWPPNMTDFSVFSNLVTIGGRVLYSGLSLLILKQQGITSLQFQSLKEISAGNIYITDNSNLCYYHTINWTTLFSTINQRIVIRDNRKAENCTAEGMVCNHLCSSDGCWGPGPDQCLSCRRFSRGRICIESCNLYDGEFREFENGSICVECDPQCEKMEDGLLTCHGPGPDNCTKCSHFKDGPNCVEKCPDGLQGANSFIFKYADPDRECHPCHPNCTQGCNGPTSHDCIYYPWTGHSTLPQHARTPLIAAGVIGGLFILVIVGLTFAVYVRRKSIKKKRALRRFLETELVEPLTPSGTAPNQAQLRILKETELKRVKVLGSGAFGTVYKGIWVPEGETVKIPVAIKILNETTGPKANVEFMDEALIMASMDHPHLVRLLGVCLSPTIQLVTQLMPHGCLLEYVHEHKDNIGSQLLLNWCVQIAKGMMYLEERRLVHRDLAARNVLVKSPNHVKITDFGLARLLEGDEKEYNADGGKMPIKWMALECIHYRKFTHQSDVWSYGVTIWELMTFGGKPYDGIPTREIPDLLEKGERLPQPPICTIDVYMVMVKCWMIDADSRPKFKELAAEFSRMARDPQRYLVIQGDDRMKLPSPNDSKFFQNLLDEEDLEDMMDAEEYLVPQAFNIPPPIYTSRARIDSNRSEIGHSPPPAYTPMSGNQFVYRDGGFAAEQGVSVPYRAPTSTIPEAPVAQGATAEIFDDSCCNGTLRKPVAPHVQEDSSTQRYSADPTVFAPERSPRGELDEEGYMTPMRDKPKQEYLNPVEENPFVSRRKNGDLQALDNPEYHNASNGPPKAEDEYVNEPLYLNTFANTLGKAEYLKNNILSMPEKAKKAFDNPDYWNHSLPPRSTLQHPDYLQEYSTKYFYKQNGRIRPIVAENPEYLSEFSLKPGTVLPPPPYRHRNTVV
Experiment [8] has the same target. The note with it: at 10 µM.
Experiment [9] addresses Focal adhesion kinase 1 (Homo sapiens) (UniProt Q05397). To be noted: at 1 µM.

Ephrin type-A receptor 7 (Homo sapiens), sequence (Q15375 28-998 limits assumed): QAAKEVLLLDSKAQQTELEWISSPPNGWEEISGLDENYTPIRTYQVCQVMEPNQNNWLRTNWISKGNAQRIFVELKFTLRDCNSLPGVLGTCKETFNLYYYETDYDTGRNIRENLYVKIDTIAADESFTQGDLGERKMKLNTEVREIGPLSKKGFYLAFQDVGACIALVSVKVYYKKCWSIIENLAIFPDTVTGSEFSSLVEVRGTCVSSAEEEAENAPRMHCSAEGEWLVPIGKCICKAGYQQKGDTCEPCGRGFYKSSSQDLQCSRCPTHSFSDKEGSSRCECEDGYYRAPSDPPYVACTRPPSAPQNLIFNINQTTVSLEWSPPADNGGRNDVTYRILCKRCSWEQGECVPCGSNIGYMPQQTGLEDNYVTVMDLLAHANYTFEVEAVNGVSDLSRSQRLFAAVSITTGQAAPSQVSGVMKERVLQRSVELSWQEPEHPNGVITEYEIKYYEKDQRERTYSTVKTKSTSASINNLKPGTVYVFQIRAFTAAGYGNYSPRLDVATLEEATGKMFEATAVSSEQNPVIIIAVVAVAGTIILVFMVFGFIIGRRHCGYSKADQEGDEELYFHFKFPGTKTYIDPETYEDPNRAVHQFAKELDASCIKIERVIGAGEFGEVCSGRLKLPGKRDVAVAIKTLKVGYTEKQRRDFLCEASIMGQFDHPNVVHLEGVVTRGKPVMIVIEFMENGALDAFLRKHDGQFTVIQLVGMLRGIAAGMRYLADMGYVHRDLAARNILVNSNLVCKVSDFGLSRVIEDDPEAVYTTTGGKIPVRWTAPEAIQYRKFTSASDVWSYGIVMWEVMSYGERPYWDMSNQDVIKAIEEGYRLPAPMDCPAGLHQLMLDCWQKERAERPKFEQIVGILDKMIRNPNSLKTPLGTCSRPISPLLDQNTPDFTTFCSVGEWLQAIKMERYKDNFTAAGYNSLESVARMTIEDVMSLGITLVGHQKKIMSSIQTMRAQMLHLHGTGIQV
Ephrin type-A receptor 5 (Homo sapiens), sequence (P54756 whole entry): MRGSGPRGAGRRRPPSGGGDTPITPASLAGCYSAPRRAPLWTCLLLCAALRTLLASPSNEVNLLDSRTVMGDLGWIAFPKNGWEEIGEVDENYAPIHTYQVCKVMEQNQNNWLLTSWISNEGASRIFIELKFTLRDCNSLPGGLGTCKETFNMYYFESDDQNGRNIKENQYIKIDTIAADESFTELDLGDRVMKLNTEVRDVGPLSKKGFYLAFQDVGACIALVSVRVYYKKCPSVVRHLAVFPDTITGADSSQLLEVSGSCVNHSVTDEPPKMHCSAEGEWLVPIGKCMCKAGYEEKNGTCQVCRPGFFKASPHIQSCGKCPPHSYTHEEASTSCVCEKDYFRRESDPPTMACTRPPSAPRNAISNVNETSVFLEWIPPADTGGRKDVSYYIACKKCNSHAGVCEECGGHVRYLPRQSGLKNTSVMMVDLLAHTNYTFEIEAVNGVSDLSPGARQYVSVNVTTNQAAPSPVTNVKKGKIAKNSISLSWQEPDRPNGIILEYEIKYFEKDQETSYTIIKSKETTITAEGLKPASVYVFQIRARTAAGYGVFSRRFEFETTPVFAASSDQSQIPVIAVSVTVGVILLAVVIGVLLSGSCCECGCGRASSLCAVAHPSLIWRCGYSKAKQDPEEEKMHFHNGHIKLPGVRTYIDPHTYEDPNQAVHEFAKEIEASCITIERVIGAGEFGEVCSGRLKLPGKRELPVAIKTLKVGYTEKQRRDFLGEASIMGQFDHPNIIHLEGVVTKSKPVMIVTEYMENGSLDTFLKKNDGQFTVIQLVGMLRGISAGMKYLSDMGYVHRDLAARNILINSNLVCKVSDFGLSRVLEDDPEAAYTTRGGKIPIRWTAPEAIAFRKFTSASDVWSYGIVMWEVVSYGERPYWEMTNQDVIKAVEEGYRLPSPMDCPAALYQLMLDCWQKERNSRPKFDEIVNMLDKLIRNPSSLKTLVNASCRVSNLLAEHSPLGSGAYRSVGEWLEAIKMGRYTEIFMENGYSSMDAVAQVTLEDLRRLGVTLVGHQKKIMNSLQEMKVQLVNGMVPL
Focal adhesion kinase 1 (Homo sapiens), sequence (Q05397 2-1052 limits assumed): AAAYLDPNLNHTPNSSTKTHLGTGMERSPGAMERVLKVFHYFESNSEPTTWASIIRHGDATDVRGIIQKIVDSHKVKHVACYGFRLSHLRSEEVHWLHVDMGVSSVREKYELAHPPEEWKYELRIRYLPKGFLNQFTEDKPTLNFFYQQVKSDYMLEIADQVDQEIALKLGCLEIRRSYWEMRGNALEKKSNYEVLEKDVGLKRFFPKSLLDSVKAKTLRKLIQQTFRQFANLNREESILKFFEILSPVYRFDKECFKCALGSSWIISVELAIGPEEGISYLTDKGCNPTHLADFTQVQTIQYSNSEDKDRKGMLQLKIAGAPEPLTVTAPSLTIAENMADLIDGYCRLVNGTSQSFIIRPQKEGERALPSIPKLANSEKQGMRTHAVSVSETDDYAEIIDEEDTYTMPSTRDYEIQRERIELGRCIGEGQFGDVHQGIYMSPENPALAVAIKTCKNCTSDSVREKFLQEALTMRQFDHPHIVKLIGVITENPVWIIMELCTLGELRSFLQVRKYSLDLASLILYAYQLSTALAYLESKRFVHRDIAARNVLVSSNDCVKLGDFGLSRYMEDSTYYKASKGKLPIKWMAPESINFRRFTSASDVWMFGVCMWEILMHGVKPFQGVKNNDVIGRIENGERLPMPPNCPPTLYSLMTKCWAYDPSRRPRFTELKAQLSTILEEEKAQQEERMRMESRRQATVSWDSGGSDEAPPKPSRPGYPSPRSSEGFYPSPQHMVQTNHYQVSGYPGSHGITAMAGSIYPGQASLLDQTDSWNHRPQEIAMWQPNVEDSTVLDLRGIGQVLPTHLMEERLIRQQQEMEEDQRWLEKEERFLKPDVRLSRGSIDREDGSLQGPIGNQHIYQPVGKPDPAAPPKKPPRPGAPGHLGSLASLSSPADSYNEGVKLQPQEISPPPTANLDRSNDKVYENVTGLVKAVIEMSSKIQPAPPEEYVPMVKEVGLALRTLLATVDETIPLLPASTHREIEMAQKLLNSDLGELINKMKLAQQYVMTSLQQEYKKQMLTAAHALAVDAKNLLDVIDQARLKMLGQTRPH

For orientation: residual activity means the signal under treatment as a percentage of the control signal. Turning to `N#CC(C#N)=C(N)/C(C#N)=C/c1ccc(O)cc1`, the residual activity came out at 125% in experiment [1]; 96% in [2]; 91% in experiment [3]; 81% in experiment [4]; 116% in experiment [5]; 119% in experiment [6]. For the same molecule, the residual activity amounted to 95% in experiment [7], 76% in experiment [8] and 132% in experiment [9].

(Values after ChEMBL document CHEMBL2218924, “A broad activity screen in support of a chemogenomic map for kinase signalling research and drug discovery” (Biochem J, 2013).)
